Structures are written as SMILES. Active and inactive are the calls of the source.

A short description of test [1]: optical density shifts of acrAB sulA E. coli – strain DRC41, OD650, 48 h, E. coli filamentation inducer project, primary screen (AID 1152).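 Further: E. coli MC1000 strain DRC41 lacking acrAB efflux pump and sulA.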 The settings on record: higher = more signal, called active from +8 up or from −8 down.
A short description of test [2]: probe aLefty1 binding on compound microarray – biochemical, small-molecule microarray, 635/667 nm fluorescence, primary screen (AID 1153).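 Further: score merges spot fluorescence with signal-to-noise ratio from the scanned slide images.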 The settings on record: higher = more signal.
Test [3] in a line: plasmodial surface anion channel blockers, osmotic lysis – cell-based, P. falciparum Indochina, OD700, 1 h, primary screen (AID 1154). The settings on record: P. falciparum Indochina infected RBC osmotic lysis, higher = more signal, called active from +8 up or from −8 down.
A short description of test [4]: plasmodial surface anion channel blockers, osmotic lysis – cell-based, P. falciparum Indochina, OD700, 2 h, primary screen (AID 1155).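 Further: lysis reports solute entry through the parasite surface anion channel PSAC.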 The settings on record: P. falciparum Indochina infected erythrocytes, higher = more signal, called active from +8 up or from −8 down.
A short description of test [5]: changes in parasitized red cell lysis, either direction – P. falciparum Indochina, OD700, 3 h, PSAC antagonist project, primary screen (AID 1156). The settings on record: P. falciparum-infected erythrocytes, osmotic lysis, higher = more signal, called active from +8 up or from −8 down.
A short description of test [6]: plasmodial surface anion channel blockers, osmotic lysis – cell-based, P. falciparum Indochina, OD700, 18 h, primary screen (AID 1157). The settings on record: P. falciparum Indochina infected erythrocytes, osmotic lysis OD700, 18 h; higher = more signal, called active from +8 up or from −8 down.
A short description of test [7]: S6 kinase pathway phospho-S6 level changes – cell-based, A549, cytoblot, luminescence, serum-stimulated, primary screen (AID 1158).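 Further: serum-stimulated A549 lung adenocarcinoma cells; signal is phosphorylated S6 detected by cytoblot immunostaining with HRP secondary.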 The settings on record: 5 h, higher = more signal.
Test [8] deals with NADPH oxidase 2 (Homo sapiens) (UniProt P04839). Nature of the test: compounds shifting NOX2 Amplex Red fluorescence – cell-based, HEK293-NOX2, PMA-stimulated, NOX inhibitor project, primary screen (AID 1159). Further: test concentration not given here. The settings on record: 45 min, higher = more signal, called active from +8 up or from −8 down.
NADPH oxidase 2 (Homo sapiens), sequence (P04839 whole entry, looked up): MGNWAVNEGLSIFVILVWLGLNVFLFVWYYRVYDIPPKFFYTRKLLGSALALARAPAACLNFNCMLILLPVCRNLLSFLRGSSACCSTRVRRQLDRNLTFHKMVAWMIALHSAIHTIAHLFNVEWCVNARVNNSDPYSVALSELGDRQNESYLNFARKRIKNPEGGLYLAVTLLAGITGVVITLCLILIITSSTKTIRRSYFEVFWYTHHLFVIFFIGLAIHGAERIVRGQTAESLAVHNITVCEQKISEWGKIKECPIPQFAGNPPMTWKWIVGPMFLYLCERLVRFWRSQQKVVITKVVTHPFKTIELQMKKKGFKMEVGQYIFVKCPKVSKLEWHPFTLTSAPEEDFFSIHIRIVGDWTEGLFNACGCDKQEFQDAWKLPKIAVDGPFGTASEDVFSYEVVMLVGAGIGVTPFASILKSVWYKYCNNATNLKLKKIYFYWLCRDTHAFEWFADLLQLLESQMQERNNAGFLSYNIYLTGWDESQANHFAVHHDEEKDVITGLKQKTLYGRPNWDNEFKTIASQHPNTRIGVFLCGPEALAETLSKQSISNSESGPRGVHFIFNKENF
Test [9] has as its target NADPH oxidase 4 (Homo sapiens) (UniProt Q9NPH5). The test can be described thus: compounds shifting NOX4 Amplex Red fluorescence – cell-based, HEK293-NOX4, tetracycline-induced, NOX inhibitor project, primary screen (AID 1160). The settings on record: HEK293-NOX4, Amplex Red H2O2 fluorescence, 45 min; higher = more signal, called active from +8 up or from −8 down.
Test [10] addresses NADPH oxidase 5 (Homo sapiens) (UniProt Q96PH1). Nature of the test: compounds shifting NOX5 Amplex Red fluorescence – cell-based, HEK293-NOX5, NOX inhibitor project, primary screen (AID 1161). The settings on record: HEK293-NOX5, ionomycin, 45 min, higher = more signal.
A short description of test [11]: compound effects on lung adenocarcinoma cell viability – A549, calcein-AM fluorescence, 48 h, basal, profiling panel (AID 1162). Further: test concentration not given here. The settings on record: higher = more signal.
Test [12] can be described thus: compound effects on differentiated 3T3-L1 adipocyte viability – cell-based, 3T3-L1 adipocytes, calcein-AM fluorescence, 48 h, basal, profiling panel (AID 1163). Further: test concentration not given here. The settings on record: 3T3-L1 adipocytes viability, higher = more signal.
Test [13] is described as follows: compound effects on hepatocellular carcinoma cell viability – HepG2, calcein-AM fluorescence, 48 h, basal, profiling panel (AID 1164). Further: test concentration not given here. The settings on record: higher = more signal.
Test [14] can be described thus: compound effects on multiple myeloma cell viability – MM1S, calcein-AM fluorescence, 48 h, basal, profiling panel (AID 1165).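 Further: viability of MM1S multiple myeloma cells under basal unstimulated conditions; test concentration not given here.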 The settings on record: higher = more signal.
A short description of test [15]: calcein-AM signal in unstimulated myeloma cells – cell-based, calcein-AM fluorescence, 48 h, PK04 Diversity Set, profiling panel (AID 1166).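 Further: cells grown under basal conditions without added stimulus; test concentration not given here.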 The settings on record: RPMI8226 myeloma viability, higher = more signal.
Test [16] can be described thus: JC-1 mitochondrial signal, unstimulated HepG2 cells – cell-based, JC-1 fluorescence, 24 h, 100 nL compound, profiling panel (AID 1167). Further: test concentration not given here. The settings on record: HepG2 mitochondrial potential, higher = more signal.
The nature of test [17]: JC-1 mitochondrial signal, unstimulated adipocytes – cell-based, JC-1 fluorescence, 3T3-L1 adipocytes, 24 h, 100 nL compound, profiling panel (AID 1168). Further: test concentration not given here. The settings on record: JC-1 mitochondrial fluorescence, higher = more signal, called active from +8 up or from −8 down.
The nature of test [18]: JC-1 mitochondrial signal, unstimulated myeloma cells – cell-based, JC-1 fluorescence, RPMI8226, 24 h, 100 nL compound, profiling panel (AID 1169). Further: test concentration not given here. The settings on record: JC-1 mitochondrial potential fluorescence, higher = more signal.
Test [19] is described as follows: JC-1 mitochondrial signal, unstimulated MM1S myeloma – cell-based, JC-1 fluorescence, 24 h, 100 nL compound, profiling panel (AID 1170). Further: test concentration not given here. The settings on record: MM1S mitochondrial potential, higher = more signal.
Test [20] in a line: resazurin metabolic signal in A549 cells – cell-based, resazurin fluorescence, 24 h, PK04 Diversity Set, profiling panel (AID 1171). Further: test concentration not given here. The settings on record: A549 viability, higher = more signal, called active from +8 up or from −8 down. In general terms: Resazurin is reduced to fluorescent resorufin, in cell work by metabolically active cells.

NADPH oxidase 4 (Homo sapiens), sequence (Q9NPH5 whole entry, looked up): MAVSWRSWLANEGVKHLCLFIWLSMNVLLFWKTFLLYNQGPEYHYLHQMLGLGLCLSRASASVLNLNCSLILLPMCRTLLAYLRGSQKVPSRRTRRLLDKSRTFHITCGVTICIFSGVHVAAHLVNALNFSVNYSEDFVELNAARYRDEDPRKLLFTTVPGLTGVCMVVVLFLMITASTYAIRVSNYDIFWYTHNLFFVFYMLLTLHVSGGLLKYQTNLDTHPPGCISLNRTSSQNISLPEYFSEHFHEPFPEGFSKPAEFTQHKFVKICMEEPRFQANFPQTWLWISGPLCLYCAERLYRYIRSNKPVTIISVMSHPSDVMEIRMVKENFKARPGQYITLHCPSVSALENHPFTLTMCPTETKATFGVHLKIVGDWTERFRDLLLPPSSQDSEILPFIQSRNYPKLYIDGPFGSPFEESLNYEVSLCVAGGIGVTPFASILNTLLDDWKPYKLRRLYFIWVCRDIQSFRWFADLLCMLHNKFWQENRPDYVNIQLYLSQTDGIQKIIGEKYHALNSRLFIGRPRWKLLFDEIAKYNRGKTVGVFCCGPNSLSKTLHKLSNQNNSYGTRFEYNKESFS
NADPH oxidase 5 (Homo sapiens), sequence (Q96PH1 whole entry, looked up): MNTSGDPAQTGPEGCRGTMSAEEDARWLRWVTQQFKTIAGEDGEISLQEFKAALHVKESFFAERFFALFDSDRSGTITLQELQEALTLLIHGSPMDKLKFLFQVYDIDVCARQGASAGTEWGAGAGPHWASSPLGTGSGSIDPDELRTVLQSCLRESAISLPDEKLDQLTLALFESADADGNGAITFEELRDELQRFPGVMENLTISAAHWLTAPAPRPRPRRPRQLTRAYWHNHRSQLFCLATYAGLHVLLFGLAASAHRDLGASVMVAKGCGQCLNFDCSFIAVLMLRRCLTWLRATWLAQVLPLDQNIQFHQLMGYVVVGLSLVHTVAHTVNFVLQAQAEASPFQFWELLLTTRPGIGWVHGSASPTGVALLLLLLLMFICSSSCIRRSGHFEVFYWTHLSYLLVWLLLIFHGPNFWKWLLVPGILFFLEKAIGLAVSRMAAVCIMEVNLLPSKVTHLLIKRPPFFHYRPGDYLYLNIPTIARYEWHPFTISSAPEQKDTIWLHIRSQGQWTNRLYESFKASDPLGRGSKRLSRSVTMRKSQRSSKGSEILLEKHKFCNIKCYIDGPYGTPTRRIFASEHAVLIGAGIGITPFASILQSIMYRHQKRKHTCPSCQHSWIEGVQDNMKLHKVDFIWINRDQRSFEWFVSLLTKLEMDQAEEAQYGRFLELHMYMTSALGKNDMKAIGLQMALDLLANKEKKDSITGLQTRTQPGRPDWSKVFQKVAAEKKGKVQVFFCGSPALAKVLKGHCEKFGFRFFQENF

Regarding `CO[C@@H]1COC(=O)CC=C[C@@H](C)[C@H](OC)COC(=O)[C@H](COCc2ccccc2)NC(=O)CC=C[C@H]1C`, the z-score in [1] is -0.991 (inactive); in test [3] it was -0.129 (inactive); in test [4], 0.151 (inactive); in test [5], 0.181 (inactive); in test [6], 0.354 (inactive); in test [7] it was 0.354. Further, the z-score in test [8] is -1.79 (inactive); in test [9], 0.0385 (inactive); in test [10], 0.0539; in [11] it was -0.0667; in test [12] it was 0.461; in test [13] it was 0.422. The z-score was -0.0878 in [14]; 0.651 in test [15]; 0.0535 in test [16]; -0.303 (inactive) in test [17]; 0.577 in [18]; 0.179 in [19]. Also, in [20], the z-score was -0.27 (inactive). In test [2], the composite z-score was -0.147.

In the case of `C[C@H]1CC[C@@H](C(=O)O)N[C@@H]1c1ccc(C#CCN(C)C)cc1`, the z-score in [1] was 0.883 (inactive); in [3] it was 0.167 (inactive); in test [4] it was -0.219 (inactive); in test [5] it was 0.274 (inactive); in test [6], -0.0947 (inactive); in test [7], 0.112. Further, the z-score in test [8] is 0.903 (inactive); in [9], -0.00118 (inactive); in test [10] it was 0.0715; in [11], 0.683; in test [12] it was 0.398; in test [13] it was 0.777. In addition, the z-score in test [14] was 0.601; in test [15], -0.338; in test [16], 0.984; in test [17], 0.461 (inactive); in [18] it was -0.562; in [19], 0.921. The z-score in test [20] is 0.413 (inactive). In test [2], the composite z-score is -0.231.

For `C=CCOC(=O)[C@H]1[C@@H]2C(=O)O[C@@H](c3ccccc3)[C@@H](c3ccccc3)N2[C@@H](c2ccc(OCCOC(=O)[C@H]3C[C@H]4C(=O)N[C@@H](Cc5ccccc5)C(=O)N4[C@H]3c3ccc(O)cc3)cc2)[C@]12C(=O)Nc1ccccc12`, the z-score in test [1] was 0.561 (inactive); in test [3], 2.5 (inactive); in [4], 1.2 (inactive); in [5], -4 (inactive); in test [6], 0.988 (inactive); in [7], 0.338. The z-score in test [8] was 1.83 (inactive); in test [9], 0.898 (inactive); in [10] it was 1.44; in test [11] it was -0.794; in test [12] it was 0.689; in test [13], 0.642. Further, the z-score in test [14] is 0.0505; in test [15], -0.216; in test [16], -1.47; in [17], 0.0241 (inactive); in test [18] it was -0.287; in test [19], -0.718. For the same molecule, the z-score in [20] is 1.7 (inactive). For the same molecule, the composite z-score in test [2] was -0.263.

Consider `CCOC(=O)[C@H](CC(C)C)NC(=O)CCC1CC(OC(=O)NCc2cccc3ccccc23)CC2(CCCC(COC(=O)NCCc3ccccc3OC)O2)O1` (stereo not given in full), for which the z-score is -0.596 (inactive) in test [1]; -1.28 (inactive) in test [3]; -0.0901 (inactive) in [4]; -0.868 (inactive) in [5]; 0.298 (inactive) in [6]; 0.0059 in test [7]. The z-score is 0.527 (inactive) in test [8]; 0.69 (inactive) in test [9]; 1.02 in test [10]; -0.571 in test [11]; -0.187 in test [12]; -0.766 in test [13]. Moreover, the z-score was 0.0779 in test [14]; -0.407 in test [15]; 0.602 in test [16]; -0.0276 (inactive) in test [17]; -0.0975 in [18]; -0.157 in test [19]. Further, in [20], the z-score is 0.45 (inactive). The composite z-score in test [2] was -0.147.

Turning to `C=CCN1C(=O)[C@]2(O[C@H](CCn3cc(CCO)nn3)[C@@H]([Si](C)(C)c3ccc(OC)cc3)[C@@H]2C)c2cc(N3CCOC3=O)ccc21`, the z-score was -0.902 (inactive) in test [1]; 6.82 (inactive) in [3]; 0.536 (inactive) in test [4]; -0.5 (inactive) in [5]; 0.376 (inactive) in test [6]; 0.199 in test [7]. For the same molecule, the z-score in test [8] is 0.111 (inactive); in test [9] it was 3.32 (inactive); in test [10], 1.57; in test [11], 0.0694; in test [12], 0.654; in test [13] it was -0.316. Besides, the z-score is -2.64 in [14]; -1.37 in test [15]; 0.464 in [16]; -0.0813 (inactive) in test [17]; -0.585 in [18]; -0.539 in test [19]. Moreover, the z-score in [20] was 0.333 (inactive). Also, in [2], the composite z-score came to 0.0509.

Values taken from PubChem BioAssay.
